The values below come from ChEMBL document CHEMBL1961873, “Compounds: GSK PKIS; Assays: Nanosyn kinase panel” (2012).

Assay [1] has as its target Serine/threonine-protein kinase 26 (Homo sapiens) (UniProt Q9P289). Particulars: at 1 µM.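 Further: mean inhibition of MST4 kinase activity, reported from the GSK PKIS inhibitor-set screening panel.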
Assay [2] deals with Serine/threonine-protein kinase PAK 1 (Homo sapiens) (UniProt Q13153). Particulars: at 0.1 µM.
Assay [3] has the same target. The note with it: at 1 µM.
Assay [4] has as its target Serine/threonine-protein kinase PAK 2 (Homo sapiens) (UniProt Q13177). Particulars: at 0.1 µM.
The target is the same in assay [5]. The note with it: at 1 µM.
Assay [6] deals with Serine/threonine-protein kinase PAK 3 (Homo sapiens) (UniProt O75914). The note with it: at 0.1 µM.
The target is the same in assay [7]. The note with it: at 1 µM.
In assay [8] the target is Serine/threonine-protein kinase PAK 5 (Homo sapiens) (UniProt Q9P286). The note with it: at 0.1 µM.
The target is the same in assay [9]. The note with it: at 1 µM.
The target of assay [10] is Serine/threonine-protein kinase PAK 6 (Homo sapiens) (UniProt Q9NQU5). Particulars: at 0.1 µM.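 Further: mean PAK6 inhibition reported from the GSK PKIS screen.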
Chain of Serine/threonine-protein kinase PAK 6 (Homo sapiens) (Q9NQU5 whole entry, looked up): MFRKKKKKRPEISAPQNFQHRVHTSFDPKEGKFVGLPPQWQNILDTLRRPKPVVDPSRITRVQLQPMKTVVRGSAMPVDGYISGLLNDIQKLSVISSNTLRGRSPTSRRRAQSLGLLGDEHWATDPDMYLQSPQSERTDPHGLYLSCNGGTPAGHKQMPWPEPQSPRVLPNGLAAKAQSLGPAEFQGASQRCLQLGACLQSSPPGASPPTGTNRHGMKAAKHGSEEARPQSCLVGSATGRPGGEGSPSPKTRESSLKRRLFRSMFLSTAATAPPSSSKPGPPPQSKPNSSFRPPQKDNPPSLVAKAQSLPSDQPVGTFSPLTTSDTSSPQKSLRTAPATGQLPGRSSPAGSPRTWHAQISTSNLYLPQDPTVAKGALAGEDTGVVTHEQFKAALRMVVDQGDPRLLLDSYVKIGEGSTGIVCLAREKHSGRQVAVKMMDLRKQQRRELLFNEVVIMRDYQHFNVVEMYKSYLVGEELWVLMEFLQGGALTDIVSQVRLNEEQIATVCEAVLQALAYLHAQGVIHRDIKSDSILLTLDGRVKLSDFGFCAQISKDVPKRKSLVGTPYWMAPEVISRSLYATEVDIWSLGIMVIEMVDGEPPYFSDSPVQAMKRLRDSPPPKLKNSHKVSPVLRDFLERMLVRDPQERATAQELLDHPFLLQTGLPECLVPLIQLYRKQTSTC

Chain of Serine/threonine-protein kinase 26 (Homo sapiens) (Q9P289 2-416 limits assumed): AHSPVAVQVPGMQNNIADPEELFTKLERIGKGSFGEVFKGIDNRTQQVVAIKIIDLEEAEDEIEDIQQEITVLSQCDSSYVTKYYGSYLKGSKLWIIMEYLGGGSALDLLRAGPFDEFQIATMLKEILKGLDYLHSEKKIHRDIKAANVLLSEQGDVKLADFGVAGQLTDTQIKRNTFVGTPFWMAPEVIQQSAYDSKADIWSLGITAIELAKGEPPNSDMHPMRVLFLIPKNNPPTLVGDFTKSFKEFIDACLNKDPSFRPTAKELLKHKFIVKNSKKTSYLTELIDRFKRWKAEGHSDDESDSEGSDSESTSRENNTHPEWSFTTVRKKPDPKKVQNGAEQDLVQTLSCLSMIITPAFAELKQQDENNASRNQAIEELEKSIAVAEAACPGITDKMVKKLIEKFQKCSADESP
Chain of Serine/threonine-protein kinase PAK 1 (Homo sapiens) (Q13153 whole entry): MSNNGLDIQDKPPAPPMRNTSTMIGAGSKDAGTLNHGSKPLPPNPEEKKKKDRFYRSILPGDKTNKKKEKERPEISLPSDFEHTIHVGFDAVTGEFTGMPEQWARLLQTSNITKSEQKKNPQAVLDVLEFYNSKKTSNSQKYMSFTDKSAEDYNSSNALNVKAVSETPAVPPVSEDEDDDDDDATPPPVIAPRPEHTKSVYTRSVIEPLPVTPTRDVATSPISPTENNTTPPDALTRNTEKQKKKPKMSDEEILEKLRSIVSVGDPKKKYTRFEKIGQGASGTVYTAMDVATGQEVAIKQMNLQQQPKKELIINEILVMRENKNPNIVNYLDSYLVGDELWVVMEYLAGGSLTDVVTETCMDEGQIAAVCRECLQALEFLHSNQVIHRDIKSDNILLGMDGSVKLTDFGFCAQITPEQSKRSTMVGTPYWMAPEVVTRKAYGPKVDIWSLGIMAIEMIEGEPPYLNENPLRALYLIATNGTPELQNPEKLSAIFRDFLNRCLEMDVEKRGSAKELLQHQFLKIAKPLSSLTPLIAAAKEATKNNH
Chain of Serine/threonine-protein kinase PAK 5 (Homo sapiens) (Q9P286 whole entry, looked up): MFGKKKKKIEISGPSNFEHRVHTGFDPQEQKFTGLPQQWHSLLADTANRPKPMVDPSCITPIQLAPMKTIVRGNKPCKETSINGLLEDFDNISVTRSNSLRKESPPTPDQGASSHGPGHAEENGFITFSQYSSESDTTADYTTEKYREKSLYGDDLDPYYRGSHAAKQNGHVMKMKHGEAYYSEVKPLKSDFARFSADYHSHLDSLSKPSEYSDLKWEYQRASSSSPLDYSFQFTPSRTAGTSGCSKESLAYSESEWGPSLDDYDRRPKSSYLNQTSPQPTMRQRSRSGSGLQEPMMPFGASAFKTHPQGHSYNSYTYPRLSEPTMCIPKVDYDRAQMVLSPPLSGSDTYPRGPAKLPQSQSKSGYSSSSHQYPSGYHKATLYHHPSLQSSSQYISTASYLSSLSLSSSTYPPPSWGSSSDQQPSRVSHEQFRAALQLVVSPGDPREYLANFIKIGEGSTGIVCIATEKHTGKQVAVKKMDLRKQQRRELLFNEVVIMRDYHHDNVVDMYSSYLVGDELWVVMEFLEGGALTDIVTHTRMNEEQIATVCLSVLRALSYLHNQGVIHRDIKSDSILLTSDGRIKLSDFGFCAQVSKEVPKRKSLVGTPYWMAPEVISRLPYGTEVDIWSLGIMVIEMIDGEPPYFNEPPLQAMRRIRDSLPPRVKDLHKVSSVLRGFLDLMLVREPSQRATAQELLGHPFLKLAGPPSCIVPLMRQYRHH
Chain of Serine/threonine-protein kinase PAK 3 (Homo sapiens) (O75914 whole entry, looked up): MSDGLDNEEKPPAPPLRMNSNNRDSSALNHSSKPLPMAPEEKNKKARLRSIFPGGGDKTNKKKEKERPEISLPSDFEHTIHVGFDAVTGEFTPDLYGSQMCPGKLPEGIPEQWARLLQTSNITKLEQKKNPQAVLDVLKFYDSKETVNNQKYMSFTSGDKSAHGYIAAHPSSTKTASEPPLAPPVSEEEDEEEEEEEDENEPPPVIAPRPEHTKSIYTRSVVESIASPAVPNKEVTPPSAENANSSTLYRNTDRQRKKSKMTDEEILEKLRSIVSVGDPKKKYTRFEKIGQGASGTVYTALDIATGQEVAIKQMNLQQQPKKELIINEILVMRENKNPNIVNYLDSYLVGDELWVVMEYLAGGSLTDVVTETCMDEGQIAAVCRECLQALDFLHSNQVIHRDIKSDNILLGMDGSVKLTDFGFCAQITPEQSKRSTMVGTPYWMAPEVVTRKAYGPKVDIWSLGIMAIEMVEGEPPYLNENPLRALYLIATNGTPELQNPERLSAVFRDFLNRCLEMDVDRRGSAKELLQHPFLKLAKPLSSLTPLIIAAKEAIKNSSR
Chain of Serine/threonine-protein kinase PAK 2 (Homo sapiens) (Q13177 whole entry): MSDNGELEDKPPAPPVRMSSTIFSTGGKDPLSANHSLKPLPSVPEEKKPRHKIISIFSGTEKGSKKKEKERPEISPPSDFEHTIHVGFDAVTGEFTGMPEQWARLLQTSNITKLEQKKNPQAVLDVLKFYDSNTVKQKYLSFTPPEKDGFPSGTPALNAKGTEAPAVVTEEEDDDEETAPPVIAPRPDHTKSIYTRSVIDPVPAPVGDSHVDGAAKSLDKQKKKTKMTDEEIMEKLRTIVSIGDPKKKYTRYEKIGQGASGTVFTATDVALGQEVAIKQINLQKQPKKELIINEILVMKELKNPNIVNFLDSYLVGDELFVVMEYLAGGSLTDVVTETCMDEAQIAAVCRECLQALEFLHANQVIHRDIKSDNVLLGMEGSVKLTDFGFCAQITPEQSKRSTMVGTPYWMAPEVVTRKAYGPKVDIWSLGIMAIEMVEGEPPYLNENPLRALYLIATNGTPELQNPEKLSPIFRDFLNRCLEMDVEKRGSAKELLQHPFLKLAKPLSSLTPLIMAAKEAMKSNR

For the molecule `Cc1ccc(Nc2ccnc(Nc3cccc(C(N)=O)c3)n2)cc1O`, the inhibition was found to be 2.75% in [1]; 5.46% in assay [2]; 8.57% in assay [3]; 1.77% in assay [4]; 1.45% in [5]; 3.06% in assay [6]. Further, the inhibition in [7] came to 3.98%; in assay [8], 5.17%; in assay [9], 11.2%.
In the case of `Cc1ccc(NC(=O)CC2CC2)cc1-c1ccc(C(=O)NCC2CC2)cc1`, the inhibition in assay [1] was 0.9%; in assay [2], 5.24%; in assay [3] it was 4.74%; in assay [4] it was 1.76%; in assay [5] it was 1.56%; in [6], 3.33%. The inhibition in assay [7] is 4.25%; in [8] it was 6.64%; in assay [9], 5.74%.
With `COC(=O)c1ccc2c(c1)C(=Cc1cc(Br)c(O)c(Br)c1)C(=O)N2`, the inhibition worked out at 15.1% in assay [1]; 8.19% in [2]; 10.1% in [3]; 1.7% in assay [4]; 1.99% in assay [5]; 4.21% in [6]. The inhibition in assay [7] amounted to 5.43%; in assay [8] it was 7.06%; in assay [9], 10.8%.
With `NS(=O)(=O)c1cccc(Nc2cc(-c3ccc(F)cc3)n[nH]2)c1`, the inhibition in [1] is 0.86%; in assay [2] it was 3.94%; in assay [3], 8.53%; in assay [4], 1.36%; in assay [5], 1.54%; in [6], 3.88%. In addition, the inhibition in assay [7] came out at 4.82%; in [8], 10.3%; in assay [9], 11.7%; in [10], 2.82%.
As to `C[C@@H](Oc1cc(-n2cnc3ccc(OC[C@@H](O)CO)cc32)sc1C(N)=O)c1ccccc1Cl`, the inhibition in assay [1] is 1.05%; in [2], -2.19%; in assay [3], 1.45%; in assay [4], -2.74%; in assay [5], -0.42%; in [6], -2.28%. Besides, the inhibition in [7] is -0.49%; in assay [8], -7.17%; in [9], -4.24%; in assay [10], -7.41%.
For `NS(=O)(=O)c1ccc(-c2cc3ccncc3cc2OCc2ccccc2)cc1`, the inhibition was 0.38% in [1]; 5.31% in [2]; 6.13% in assay [3]; 1.08% in assay [4]; 0.46% in assay [5]; 3.48% in assay [6]. Also, the inhibition in assay [7] is 4.21%; in [8] it was 1.12%; in [9] it was -3.7%.
Turning to `Cc1ccc2c(-c3ccnc(Nc4ccc5c(c4)OCCO5)n3)c(-c3ccc(C(F)(F)F)cc3)nn2n1`, the inhibition was 0.53% in assay [1]; 0.57% in assay [2]; 2.13% in assay [3]; 0.68% in assay [4]; -0.11% in [5]; 2% in assay [6]. Further, the inhibition in assay [7] is 0.74%; in [8], -9.67%; in assay [9], -4.92%; in [10] it was 7.58%.
As to `COC(=O)Nc1nc2cc(Oc3ccc(NC(=O)Nc4cccc(Br)c4)cc3)ccc2[nH]1`, the inhibition in assay [1] is 9.97%; in [2] it was -0.8%; in assay [3] it was 6.23%; in assay [4], 0.73%; in assay [5], 0.39%; in assay [6], 2.85%. For the same molecule, the inhibition in assay [7] is 2.59%; in assay [8] it was -1.29%; in [9], -0.7%; in assay [10], -5.52%.
Regarding `O=S(=O)(CCOCc1ccc(-c2ccc3ncnc(Nc4ccc(OCc5cccc(F)c5)c(Cl)c4)c3c2)o1)c1ccccc1`, the inhibition in assay [1] was 0.25%; in [2], 4.98%; in assay [3], 5.84%; in assay [4], -0.35%; in assay [5], 0.7%; in assay [6], 0.57%. For the same molecule, the inhibition in assay [7] is 2.12%; in [8], 0.21%; in assay [9] it was -1.3%.
As for `NS(=O)(=O)c1cccc(-c2cc3ccncc3cc2OCc2ccccc2)c1`, the inhibition is -3.77% in assay [1]; 7.59% in assay [2]; 6.92% in assay [3]; 3.01% in [4]; 2.6% in assay [5]; 4.78% in assay [6]. Also, the inhibition in [7] is 7.31%; in assay [8] it was -0.43%; in [9], -0.51%; in assay [10], -0.02%.
For `CCS(=O)(=O)c1ccc(OC)c(Nc2nccc(N(C)c3ccc4c(C)n[nH]c4c3)n2)c1`, the inhibition in assay [1] is 0.16%; in assay [2] it was 3.86%; in assay [3] it was 6.28%; in assay [4], 1.58%; in assay [5], 1.86%; in assay [6], 5.97%. The inhibition in assay [7] worked out at 5.09%; in [8], 1.92%; in [9] it was 0.85%.
For the molecule `COc1ccc(-c2nn3ncccc3c2-c2ccnc(Nc3cccc(C(F)(F)F)c3)n2)cc1`, the inhibition was -0.52% in assay [1]; 6.36% in [2]; 5.19% in assay [3]; 0.91% in assay [4]; -0.8% in [5]; 3.37% in [6]. In addition, the inhibition is 3.1% in [7], 1.8% in assay [8], 1.57% in assay [9] and -2.15% in assay [10].
Regarding `COc1cccc(-n2nc(C)c3c(N/N=C(\C)c4ccncc4)ncnc32)c1`, the inhibition was 1.92% in [1]; -1.07% in assay [2]; 5.57% in [3]; -1.35% in assay [4]; -0.3% in assay [5]; 0.46% in assay [6]. Further, the inhibition in [7] is 2.49%; in [8], -0.74%; in assay [9], -1.22%.
Take `COc1ccc2ncnc(Nc3ccc(OCc4ccccc4)cc3)c2c1`: the inhibition in assay [1] was -1.42%; in [2], 0.31%; in assay [3], 3.44%; in assay [4] it was -0.61%; in assay [5] it was 0.47%; in assay [6] it was 2.33%. Besides, the inhibition in assay [7] was 2.78%; in [8], -6.57%; in [9], -2.45%; in assay [10], -7.36%.
In the case of `Cc1cc(O)cc(C)c1/C=C/c1cncc(C(=O)N(C)C)c1`, the inhibition was 1.13% in [1]; 2.77% in assay [2]; 6.81% in assay [3]; 1.73% in [4]; 0.38% in [5]; -0.76% in assay [6]. In addition, the inhibition in assay [7] came out at 2.83%; in assay [8], 3.14%; in assay [9], 6.26%; in assay [10], 7.18%.
Regarding `NS(=O)(=O)c1ccc(N/N=C2\C(=O)Nc3ccc(Cl)cc32)cc1`, the inhibition in assay [1] was found to be 13.4%; in assay [2], 3.14%; in assay [3] it was 5.51%; in assay [4] it was 0.72%; in assay [5], 1.37%; in assay [6] it was 3.71%. Moreover, the inhibition in assay [7] is 5.15%; in assay [8] it was 4.18%; in assay [9], 3.28%; in assay [10], -3.69%.
As for `COc1cc2ncn(-c3cc(OCc4ccccc4S(C)(=O)=O)c(C#N)s3)c2cc1OC`, the inhibition in assay [1] is 0.22%; in [2], 6.88%; in assay [3], 5.61%; in assay [4], 0.99%; in assay [5], 2.17%; in assay [6], 4.63%. The inhibition in [7] was determined as 5.52%; in assay [8] it was 3.87%; in assay [9], 4.97%; in [10], 4.22%.
`Nc1nccc(C#Cc2cncnc2Nc2ccc(OCc3cccc(F)c3)c(Cl)c2)n1`: the inhibition in assay [1] is -8.32%; in assay [2] it was 6.18%; in assay [3] it was 3.97%; in assay [4], 1.6%; in assay [5], 2.31%; in assay [6], 0.29%. Also, the inhibition in [7] is 3.37%; in assay [8], 3.29%; in assay [9], -3.56%; in assay [10], 5.51%.
In the case of `CN(C)C(=O)O[C@H]1CN[C@H](C#Cc2cc3ncnc(Nc4ccc(OCc5cccc(F)c5)c(Cl)c4)c3s2)C1`, the inhibition in assay [1] was -0.62%; in assay [2] it was 4.28%; in assay [3] it was 2.22%; in assay [4], 1.72%; in assay [5], -0.31%; in [6], 2.53%. The inhibition in assay [7] was determined as 4.3%; in [8], 4.8%; in assay [9], 1.82%; in assay [10], 9.3%.
As to `COc1cc2ncnc(Nc3ccc(C)c(O)c3)c2cc1OC`, the inhibition was -1.08% in assay [1]; 6.98% in [2]; 7.41% in [3]; 1.81% in [4]; 2.35% in [5]; 5.88% in [6]. In addition, the inhibition in [7] was 5.36%; in assay [8] it was 0.51%; in [9], 7.08%; in [10], -1.14%.

What is called inhibition is the change of the read-out against control, counted positive when it falls.
